{
  "source": "PubChem BioAssay (NCI)",
  "note": "This is part of a sample that, as a whole, favours compounds with a hit. Of some 83,000 tested, about 20% had one in any assay.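 Interpretation: 100, growth as untreated; towards 0, rising growth inhibition; 0, no net growth; 0 to -100, cell death. Compounds scoring below 10 were considered active.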 Values without a mark were called inactive. The source made the active and inactive calls.",
  "data": [
    {"system": "MDA-MB-468 breast", "assay": "NCI-60 one-dose screen, 48 h (100 = growth as untreated, 0 = no growth, -100 = all killed)", "conditions": "10 µM unless noted", "values": [
      {"compound": "CCN(CC)S(=O)(=O)c1ccc(S(=O)(=O)N2CCC[C@@H](C(=O)N3CCN(c4nc(C(C)C)no4)CC3)C2)cc1", "growth": "12.4%"},
      {"compound": "COc1ccc(C2=NNC(c3cc(Cc4ccc(O)c(C5CC(c6ccc(OC)cc6)=NN5)c4)ccc3O)C2)cc1", "note": "(centres undefined)", "growth": "65%"},
      {"compound": "CCN(CC)CCCC(C)Nc1c2ccc(Cl)cc2nc2ccc(OC)cc12", "note": "(centres undefined)", "growth": "-63.3% (active)"},
      {"compound": "CCOC(=O)CSSCC(=O)OCC", "growth": "117%"},
      {"compound": "CN1CCN(c2nc(NCCCCNc3ccnc4cc(Cl)ccc34)c3ccccc3n2)CC1", "growth": "62.4%"},
      {"compound": "Fc1ccc(-c2nnc(-c3c(-c4ccc(F)cc4)nc4ncccn34)o2)cc1", "growth": "88.7%"},
      {"compound": "CCN1CCN(CC(=O)N2c3cccc4cccc(c34)N(C(=O)CN3CCN(CC)CC3)C2c2cn(-c3ccccc3)nc2-c2cccc([N+](=O)[O-])c2)CC1", "growth": "-47.8% (active)"},
      {"compound": "CCCc1n(Cc2ccc3ccccc3c2)cc[n+]1Cc1ccc2ccccc2c1", "growth": "-45.4% (active)"},
      {"compound": "O=c1[nH]ncc(Br)c1Br", "growth": "-15.7% (active)"},
      {"compound": "N#Cc1nc(-c2ccc(F)cc2)oc1S(=O)(=O)N1CCN(c2ccc(F)cc2)CC1", "growth": "86.9%"},
      {"compound": "C[C@H]1OCC2(CCN(c3cnc(C(=O)Nc4cc(F)cc5cccnc45)cn3)CC2)[C@H]1N", "growth": "-4.2% (active)"},
      {"compound": "COc1ccc(OC)c(Nc2nc3nonc3nc2Nc2cc(OC)ccc2OC)c1", "growth": "63.1%"},
      {"compound": "CC(C)(C)c1cc(Br)cc(C(C)(C)C)c1O", "growth": "110%"},
      {"compound": "CC1OC2CC(=O)OC2C2=C1C(=O)c1c(O)cccc1C2=O", "note": "(centres undefined)", "growth": "-73.4% (active)"},
      {"compound": "CCOC(=O)c1c(C)nc2ccccc2c1/C=C/c1ccccc1", "growth": "24.7%"},
      {"compound": "CC(=O)Oc1ccc(CCN2C(=O)CSC2=S)cc1", "growth": "-12.9% (active)"},
      {"compound": "CCCCCC(=O)Oc1ccc(/C(=C(\\C)c2ccccc2)c2ccc(OCCN3CCCCC3)cc2)cc1", "growth": "75.7%"},
      {"compound": "Cc1nn(-c2ccccc2)c(Cl)c1/C=N\\N=c1/sc2ccccc2n1C", "growth": "113%"},
      {"compound": "CC1=NN(c2nc(-c3ccc(Cl)cc3)c(C#N)c(N3CCOCC3)n2)C(=O)C1", "growth": "98.3%"},
      {"compound": "Clc1cnc(Nc2ccc(OCCN3CCCC3)cc2)nc1NCc1ccco1", "growth": "16.6%"},
      {"compound": "COc1cccc2c1CN(C(=O)c1ccc(O)c(C(=O)N3Cc4ccc(OCCC[P+](c5ccccc5)(c5ccccc5)c5ccccc5)cc4C3)c1)C2", "growth": "-2.86% (active)"},
      {"compound": "Cc1nc(Nc2ccc(Cl)cc2)c2cnn(-c3ccccc3)c2n1", "growth": "98.3%"},
      {"compound": "COC(=O)C(=Cc1ccccc1[N+](=O)[O-])C(=O)OC", "growth": "20.2%"},
      {"compound": "CN(Cc1ccccc1)c1nc(Cl)c(C2CC(c3ccc(Cl)cc3)=NN2c2cc(Cl)cc(Cl)c2)s1", "note": "(centres undefined)", "growth": "101%"},
      {"compound": "CCNC(=O)N1CCc2cc(OC)c(OCCc3ccc(OC)nc3)cc2C1c1ccc(C)cc1C", "note": "(centres undefined)", "growth": "8.04% (active)"},
      {"compound": "CNc1ccc(CSc2ccc(Cl)cc2)cc1", "growth": "78.5%"},
      {"compound": "O=C1C(Cl)=C(Nc2ccc3cn[nH]c3c2)C(=O)c2ccccc21", "growth": "-82.9% (active)"},
      {"compound": "CCOC(=O)/C(C#N)=C/c1cccc(C)c1", "growth": "90.9%"},
      {"compound": "COc1ccc(-c2cc(-c3cccc4ccccc34)n3c(n2)nc2ccccc23)cc1", "growth": "52.4%"},
      {"compound": "O=C(Nc1cc(-c2cccnc2)nc(NCCCN2CCOCC2)n1)c1cc(Br)cc(C(F)(F)F)c1", "growth": "52.8%"},
      {"compound": "COc1ccc(C)cc1OC", "growth": "137%"},
      {"compound": "COc1cc(OC)c(/C=C/c2cc[n+](C)c3ccccc23)c(OC)c1", "growth": "-20.6% (active)"},
      {"compound": "Cc1nn(-c2ccccc2)c2ncnc(N/N=C/c3ccccc3O)c12", "growth": "-31.7% (active)"},
      {"compound": "CCOC(=O)C(=Cc1cccc(Cl)c1)C(=O)OCC", "growth": "37.9%"},
      {"compound": "O=C(O)c1cn(C2CC2)c2cc(N3CCN(C(=O)CSc4nc(NS(=O)(=O)c5ccccc5)cc(=O)[nH]4)CC3)c(F)cc2c1=O", "growth": "98.7%"},
      {"compound": "CCc1ccc2c(c1)N(CCO)C1=C(C(=O)OC1)C2c1cc(OC)c(OC)c(OC)c1", "note": "(centres undefined)", "growth": "2.83% (active)"},
      {"compound": "C=C1C(=O)O[C@H]2[C@H]1CC/C(COC(=O)c1cn(C)c3ccccc13)=C\\CC[C@@]1(C)O[C@@H]21", "growth": "-66.4% (active)"},
      {"compound": "COc1ccc(-c2nc3sccn3c2-c2ccnc(NCCNS(=O)(=O)c3ccc(C(F)(F)F)cc3)n2)cc1", "growth": "30.2%"},
      {"compound": "CC(c1ccccc1)N1CSc2nc3ncncc3n2C1", "note": "(centres undefined)", "growth": "-0.761% (active)"}
    ]}
  ]
}
